From PubChem
Shown are actives, neighbours in structure and some others; about 11% of the full set was active somewhere.
PLK1 PBD inh: inhibitors of human PLK1 polo-box domain binding; Plk1 PBD binding of FITC phosphopeptide, fluorescence polarization; Potency, µM, for the others: max response, negative = inhibition, usual class: inhibitors; 360,000 tested, 2.8% active; AID 720504; also: series mostly up to about 57 µM; % is scaled to controls: 0 for no effect and ±100 for the full control effect; nearly all actives have a fitted effect of over 65% in size
Target sequence (P53350 whole entry, looked up, the tested form may be a part): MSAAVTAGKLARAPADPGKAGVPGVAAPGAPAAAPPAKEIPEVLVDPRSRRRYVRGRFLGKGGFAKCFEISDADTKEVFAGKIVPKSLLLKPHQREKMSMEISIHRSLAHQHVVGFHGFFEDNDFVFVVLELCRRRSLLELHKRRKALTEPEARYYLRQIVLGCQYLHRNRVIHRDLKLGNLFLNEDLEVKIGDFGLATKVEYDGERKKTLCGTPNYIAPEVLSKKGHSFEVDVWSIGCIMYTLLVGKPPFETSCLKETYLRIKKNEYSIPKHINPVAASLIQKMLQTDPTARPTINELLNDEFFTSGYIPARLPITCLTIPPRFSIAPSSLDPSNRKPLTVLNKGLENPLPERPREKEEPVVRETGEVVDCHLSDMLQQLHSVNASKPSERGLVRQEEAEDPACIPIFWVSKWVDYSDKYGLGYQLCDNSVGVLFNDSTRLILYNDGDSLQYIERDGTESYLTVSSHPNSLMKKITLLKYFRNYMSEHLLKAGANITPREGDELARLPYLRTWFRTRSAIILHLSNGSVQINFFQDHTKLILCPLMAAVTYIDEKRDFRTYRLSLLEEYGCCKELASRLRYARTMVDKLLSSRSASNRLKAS
G9a inh: inhibitors of human histone lysine methyltransferase G9a | Potency, µM (doses to about 102 µM), for inactives: at the highest dose activity, negative = inhibition, actives largely listed as inhibitors | G9a H3K9 monomethylation, AlphaScreen, 2 h | AID 504332 | 350,000 tested, 8.8% active | Q96KQ7; also: % is scaled to controls: 0 for no effect and ±100 for the full control effect; nearly all actives have a fitted effect of over 75% in size
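Signal arises when biotinylated H3K9 peptide, once monomethylated, bridges streptavidin donor and antibody-captured acceptor beads. Enzyme at 20 nM was preincubated 15 min with test compounds; peptide 500 nM and SAM 20 uM then reacted for 2 h.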
HP1b binding inh: HP1-beta chromodomain-methylated histone interaction inhibition | AlphaScreen HP1-beta / biotin-H3K9me3 peptide binding | Potency, µM (doses to about 114 µM), inactives show at the top dose activity change, negative = inhibition, most hits filed as inhibitors | 390,000 tested, 0.56% active | AID 540317; also: nearly all actives have a fitted effect of over 70% in size
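HP1-beta protein (50 nM final) preincubated 30 min at room temperature with biotinylated H3(1-18)K9me3 peptide (50 nM) in PBS pH 7.4, 0.01% Tween-20, then compound added for 30 min. AlphaScreen streptavidin donor/nickel chelate acceptor beads (10 ug/mL final), 30 min dark, luminescence read.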
VDR inhibitor: inhibitors of human vitamin D receptor. P11473. VDR-SRC2-3 peptide fluorescence polarization, 2 h. Potency, µM, for the others: max response, negative = inhibition, most hits filed as inhibitors. 400,000 tested, 0.93% active. AID 504847; also: % is scaled to controls: 0 for no effect and ±100 for the full control effect
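Reagent solutions, kept cold and dark, are dispensed first; compounds are then pinned in at 23 nl, plates briefly spun, and incubated 2 h at ambient temperature. Inhibition of VDR–SRC2-3 peptide binding is read by fluorescence polarization.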
JMJD2A Tudor: blocks the human JMJD2A Tudor domain. AID 504339. AlphaScreen JMJD2A-Tudor / H3K4me3 peptide binding. O75164. 390,000 tested, 4.4% active. Potency, µM (doses to about 114 µM), without a hit: at the highest dose activity change, negative = inhibition, most hits filed as inhibitors; also: % is scaled to controls: 0 for no effect and ±100 for the full control effect; nearly all actives have a fitted effect of over 50% in size
BAZ2B inh: blocks human BAZ2B. AID 504333. AlphaScreen BAZ2B-H3K14Ac peptide displacement. 360,000 tested, 4.4% active. Potency, µM (top dose mostly 114 µM), for inactives: top-dose activity change, negative = inhibition, hits mostly inhibitors. Q9UIF8; also: % is scaled to controls: 0 for no effect and ±100 for the full control effect; nearly all actives have a fitted effect of over 60% in size
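Multi-concentration screen (max 110 uM) measuring displacement of acetylated histone H3 peptide from BAZ2B by AlphaScreen, using 50 nM protein, 50 nM peptide and 10 ug/mL streptavidin donor plus Ni-chelate acceptor beads.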
* = called active by the depositor; ? = inconclusive; / = not tested or not shown; [ ] = remark or other dose. Calls follow the shape of the dose curve; as a rule, active = well fitted curve in the direction sought with a large enough effect; inconclusive = small, poorly fitted or top-dose-only effect, or another doubt; inactive = no such curve, though single readings can be large; an effect the other way counts as inactive or inconclusive. Potency is read from the fitted curve at half-maximal effect.

SMILES | PLK1 PBD inh | G9a inh | HP1b binding inh | VDR inhibitor | JMJD2A Tudor | BAZ2B inh
COc1ccc(C(CCNCc2ccc(N(C)C)cc2)C(C)C)cc1 (stereo unspecified) | 5% | 32µM* | ? | -6% | 32µM* | 25µM*
Cc1cc(C(=O)N2CCCC(CO)(Cc3ccc(F)cc3F)C2)nn1C (stereo unspecified) | -4% | / | / | / | / | /
COc1cc(C=C(C#N)C(=O)c2ccccc2)cc(OC)c1OC | 3.8µM* | / | / | / | / | /
Cc1ccc(C)c(OCC(=O)Nc2ccccc2C(=O)NC2CC2)c1 | 3% | -8%[0.501 µM] | 38% | 89µM* | -8% | -5%
CCc1ccc(NC(=S)Nn2cnnc2)cc1 | 17µM* | 7.9µM* | ? | -10% | 79µM* | -26%
CC1CCC2(CC1)NC(=O)N(CC(=O)Nc1sc3c(c1C(N)=O)CCC3)C2=O (stereo unspecified) | -30% | 50µM* | 7% | -23% | ? | 50µM*
CCOC(=O)c1ccc(NC(=O)c2nc[nH]c2C(=O)NC)cc1 | -5% | ? | 19% | -18% | ? | ?
O=C(Cn1c(-c2ccccc2)c[n+]2ccsc12)c1ccc([N+](=O)[O-])cc1 | 30µM* | -38% | 8% | -26% | -31% | -18%
Cc1cc(C)n2nc(SCC(=O)N/N=C/c3ccccn3)nc2n1 | 0% | 8.9µM* | 33% | -13% | 8.9µM* | -1%
CC(Oc1ccccc1F)c1nnc(SCC(=O)N(c2ccccc2)C2CCS(=O)(=O)C2)o1 (stereo unspecified) | -3% | / | 40% | -1% | -8% | /
O=C1C2C3C=CC(C4CC34)C2C(=O)N1/N=C/c1ccc(-c2ccc(Cl)cc2[N+](=O)[O-])o1 (stereo unspecified) | -7% | 35µM* | ? | 10% | ? | ?
CCOc1cc(/C=C2\SC(=S)N(N3CCOCC3)C2=O)ccc1O | -8% | -2%[12.7 µM] | 56% | -22% | -7% | 0%
Cc1cc(C)c(OCCN(C)C)c(Cl)c1 | ? | 11µM* | ? | -10% | 3.5µM* | 50µM*
Cc1ccc(NC(=S)Nc2ccc(C(C)C)cc2)cc1S(=O)(=O)N1CCCCCC1 | ? | 45µM* | -23% | -25% | -25% | -13%
COc1cccc(C(=O)NC(=S)Nc2ccc(Cl)c(C(=O)O)c2)c1 | -27% | ? | -14% | -1% | -20% | ?
O=S(=O)(c1ccc(S(=O)(=O)N2CCCC2)cc1)N1CCCCC1 | 2% | -21% | 11% | -14% | -6% | -10%
CCc1nnc(NC(=O)CN2CCN(Cc3ccccc3C)CC2)s1 | -9% | / | 23% | -10% | -21% | 5%
CCCCNC(=S)N(CCCO)Cc1cc2cc3c(cc2[nH]c1=O)OCO3 | -8% | / | / | / | / | /
CC(C)N(C(=O)CSc1n[nH]c(=O)n1CCc1ccccc1)C(C)C | -4% | 21% | 23% | -9% | -6% | 0%
Cc1cc(C)c(OCCCCCNCCO)c(C)c1 | -8% | 5% | 22% | -22% | -23% | 11%
Cc1ccc(-c2csc(N3CCN(CCCn4c(C(F)(F)F)nc5ccccc54)CC3)n2)cc1 | -12% | 45µM* | -4% | -19% | -34% | -38%
O=C(c1cc(=O)[nH]c2ccccc12)N1CCN(c2cccc(C(F)(F)F)c2)CC1 | 19µM* | 2% | ? | ? | ? | -19%
Cc1ccccc1C(=O)Nc1cccc(NC(=O)c2ccc(C(C)(C)C)cc2)c1 | / | -43%[59 µM] | 20% | 50µM* | -17% | -4%
c1ccc2[nH]c(CCCc3nc4ccccc4[nH]3)nc2c1 | -8% | 56µM* | 54% | -5% | -12% | -6%
Oc1ccc2ccccc2c1C=NC12CN3CCN(CN(C3)C1)C2 | 5.3µM* | ? | ? | ? | 79µM* | ?
SMILES | PLK1 PBD inh | G9a inh | HP1b binding inh | VDR inhibitor | JMJD2A Tudor | BAZ2B inh
O=C(CSc1nc2ccccc2[nH]1)N1c2ccccc2Sc2ccccc21 | -5% | 45µM* | 5% | 13% | ? | ?
CC1CN(S(=O)(=O)c2cc(C(=O)NCCC3=CCCCC3)ccc2Cl)CC(C)O1 (stereo unspecified) | 2% | 12% | 26% | -2% | 5% | 3%
CC(/C=C/C=C/c1ccccc1)=N/NC(=O)c1ccc2c(c1)OCCO2 | 0% | / | 42% | 7% | -8% | -3%
O=C(Nc1ccc(F)cc1)C(c1ccccc1)N1CCN(CC(=O)N2CCOCC2)CC1 (stereo unspecified) | -12% | 10µM* | 25% | 24% | -6% | 6%
CC(C)[C@H](NC(=O)[C@H](Cc1ccccc1)n1c(=O)[nH]c2ccccc2c1=O)C(=O)N[C@@H](Cc1ccccc1)C(=O)O | -2% | / | 29% | -20% | -13% | 4%
CCN1C[C@@H]2[C@@H]3C(=O)N(C)C(=O)[C@@H]3[C@](Cc3ccccc3)(C1=O)N2C(=O)c1ccc(C(C)(C)C)cc1 | -12% | / | 26% | 4% | -25% | /
COc1ccc(CSc2nc(C)cc(C)c2S(C)(=O)=O)cc1 | -4% | 15% | 77% | 22% | 25% | 7%
COc1ccc(/C=C(\C#N)C(=O)NCCc2ccccc2)cc1OCc1ccccc1 | -9% | 1µM* | 42% | -18% | -7% | 42%
COc1ccc(OCC(=O)Nc2ccc3c(c2)nc(CCN2CCN(C)CC2)n3C)cc1 | 24µM* | 37% | 6% | ? | ? | -20%
CCOC(=O)c1cc2c(c(CCO)n1)[C@@H](CCO)N(S(=O)(=O)C(C)(C)C)C2 | 1% | / | 30% | 16% | -8% | /
CCN(CC)C(=O)CC(c1ccc2c(c1)OCO2)c1c(O)cc(OC)cc1OC (stereo unspecified) | 5% | 23%[12.7 µM] | 15% | -4% | -19% | -4%
COC(=O)c1c(NC(=O)CCCOc2cccc(C)c2)sc2c1CCC2 | / | 9%[59 µM] | 15% | -2% | 23% | -7%
